For 8 compounds, Percent Effect results are on record in ChEMBL document CHEMBL3988442, “University of Dundee, Small-Polar-MMV Screening Library” (2021).

Common to all, as to set-up: scale not given: direction of the effect not stated beside the values
The target of experiment [1] is Protein translocase subunit SecA (Escherichia coli (strain K12)) (UniProt P10408). Put plainly: Assay to Identify E. coli SecA ATPase Inhibitors. It counts as functional. Conditions: 30 µM.
Experiment [2] addresses T1, Ubiquitin-activating enzyme e1, putative (Leishmania donovani (strain BPK282A1)) (UniProt E9BSI1).
T1 sequence (whole entry): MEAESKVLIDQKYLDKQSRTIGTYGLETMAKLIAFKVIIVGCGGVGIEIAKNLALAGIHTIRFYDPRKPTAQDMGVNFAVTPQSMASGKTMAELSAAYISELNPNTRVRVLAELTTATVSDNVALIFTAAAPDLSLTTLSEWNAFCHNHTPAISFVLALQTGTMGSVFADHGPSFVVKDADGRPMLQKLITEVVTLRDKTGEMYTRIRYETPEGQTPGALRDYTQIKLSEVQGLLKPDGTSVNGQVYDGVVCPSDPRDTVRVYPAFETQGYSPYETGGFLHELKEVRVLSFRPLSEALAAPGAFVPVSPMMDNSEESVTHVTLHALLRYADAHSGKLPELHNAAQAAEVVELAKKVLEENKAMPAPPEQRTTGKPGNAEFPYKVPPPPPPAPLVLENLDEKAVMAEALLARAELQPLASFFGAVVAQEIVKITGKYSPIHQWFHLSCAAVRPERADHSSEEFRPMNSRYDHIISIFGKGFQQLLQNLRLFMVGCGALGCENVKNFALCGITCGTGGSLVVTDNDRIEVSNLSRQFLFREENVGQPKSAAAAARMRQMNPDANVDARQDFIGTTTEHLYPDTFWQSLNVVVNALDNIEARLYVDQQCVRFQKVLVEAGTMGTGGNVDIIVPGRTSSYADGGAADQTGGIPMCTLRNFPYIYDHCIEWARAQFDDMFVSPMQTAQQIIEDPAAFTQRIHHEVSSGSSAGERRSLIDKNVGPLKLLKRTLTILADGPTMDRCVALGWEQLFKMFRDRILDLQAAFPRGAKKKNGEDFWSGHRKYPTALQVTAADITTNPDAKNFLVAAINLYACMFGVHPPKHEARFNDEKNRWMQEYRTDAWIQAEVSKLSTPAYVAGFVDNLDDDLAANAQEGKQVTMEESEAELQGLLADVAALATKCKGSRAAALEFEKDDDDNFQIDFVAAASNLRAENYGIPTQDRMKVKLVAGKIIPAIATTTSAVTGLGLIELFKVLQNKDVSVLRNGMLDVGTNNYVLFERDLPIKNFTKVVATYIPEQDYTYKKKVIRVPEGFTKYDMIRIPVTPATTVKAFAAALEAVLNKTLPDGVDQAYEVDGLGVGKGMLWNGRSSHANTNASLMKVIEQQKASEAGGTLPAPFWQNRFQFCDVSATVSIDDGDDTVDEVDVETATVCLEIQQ
Put plainly: Leishmania donovani Ubiquitin Activating Enzyme (LdE1). It counts as functional. Conditions: 30 µM.

For experiment [3], the target named is AMP-activated protein kinase, AMPK (Homo sapiens) (UniProt P54646+O43741+P54619+Q9UGJ0+Q9Y478+Q13131+Q9UGI9). Put plainly: AMP-dependent Kinase enzyme assay. An in vitro enzyme assay that detects ADP turnover that is directly proportional to AMPK activity. This uses naive AMPK that is activated during the assay with MK-8722. It counts as functional. The following applies: 30 µM.

Experiment [4] has as its target Sialic acid-binding Ig-like lectin 9 (Homo sapiens) (UniProt Q9Y336). Put plainly: Hs-Siglec9 ALPHAscreen SOP 20170721. The following applies: 10 µM. On the technique in general: Alpha assays give light when donor and acceptor beads are brought close together.
The next experiment deals with Trypanosoma cruzi. Put plainly: Trypanosoma cruzi phosphomannomutase and mannose-1-phosphate guanylyltransferase assay. It counts as functional. The following applies: 10 µM.
The target of experiment [5] is T2, Arginase-2, mitochondrial (Homo sapiens) (UniProt P78540).
T2 sequence (whole entry): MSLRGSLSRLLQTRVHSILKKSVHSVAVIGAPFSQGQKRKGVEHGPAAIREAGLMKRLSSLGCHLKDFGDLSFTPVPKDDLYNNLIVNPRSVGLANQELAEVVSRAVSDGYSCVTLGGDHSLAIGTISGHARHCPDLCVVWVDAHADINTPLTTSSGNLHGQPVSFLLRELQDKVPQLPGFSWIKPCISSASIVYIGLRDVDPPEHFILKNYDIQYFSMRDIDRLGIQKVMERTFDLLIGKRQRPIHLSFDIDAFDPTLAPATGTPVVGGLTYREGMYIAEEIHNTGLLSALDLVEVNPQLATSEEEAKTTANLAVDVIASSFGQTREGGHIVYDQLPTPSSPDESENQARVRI
Put plainly: in vitro enzyme assay to detect the production of urea directly proportional to the activity of Arginase II. Further: in the data most compounds retested in dose-response had high values. It counts as functional. Conditions: 33.3 µM.

The target in experiment [6] is T3, Proteasome subunit beta (Trypanosoma cruzi) (UniProt O96673).
T3 sequence (whole entry): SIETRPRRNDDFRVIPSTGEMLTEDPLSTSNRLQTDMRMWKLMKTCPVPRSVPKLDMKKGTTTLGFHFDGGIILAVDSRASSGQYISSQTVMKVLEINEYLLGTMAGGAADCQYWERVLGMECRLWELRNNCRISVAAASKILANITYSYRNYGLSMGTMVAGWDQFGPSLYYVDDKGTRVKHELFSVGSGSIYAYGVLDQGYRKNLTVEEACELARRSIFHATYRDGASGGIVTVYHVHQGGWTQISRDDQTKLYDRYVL
Nature of the experiment: Trypanosoma cruzi proteasome chymotrypsin-like activity (TcProtChymo) assay. Further: in the data most compounds retested in dose-response had high values. It counts as functional. Conditions: 9.37 µM.

The species entered for another experiment is Homo sapiens. Put plainly: To identify inhibition of the IFN signalling (Jak-Stat) pathway via expression of an eGFP reporter gene under the control of an IFN-stimulated response element (ISRE) containing MxA promoter. It counts as functional. Conditions: 30 µM.
Experiment [7] deals with T4, Tyrosyl-tRNA synthetase, putative (Trypanosoma cruzi (strain CL Brener)) (UniProt Q4DSP6).
T4 sequence (whole entry): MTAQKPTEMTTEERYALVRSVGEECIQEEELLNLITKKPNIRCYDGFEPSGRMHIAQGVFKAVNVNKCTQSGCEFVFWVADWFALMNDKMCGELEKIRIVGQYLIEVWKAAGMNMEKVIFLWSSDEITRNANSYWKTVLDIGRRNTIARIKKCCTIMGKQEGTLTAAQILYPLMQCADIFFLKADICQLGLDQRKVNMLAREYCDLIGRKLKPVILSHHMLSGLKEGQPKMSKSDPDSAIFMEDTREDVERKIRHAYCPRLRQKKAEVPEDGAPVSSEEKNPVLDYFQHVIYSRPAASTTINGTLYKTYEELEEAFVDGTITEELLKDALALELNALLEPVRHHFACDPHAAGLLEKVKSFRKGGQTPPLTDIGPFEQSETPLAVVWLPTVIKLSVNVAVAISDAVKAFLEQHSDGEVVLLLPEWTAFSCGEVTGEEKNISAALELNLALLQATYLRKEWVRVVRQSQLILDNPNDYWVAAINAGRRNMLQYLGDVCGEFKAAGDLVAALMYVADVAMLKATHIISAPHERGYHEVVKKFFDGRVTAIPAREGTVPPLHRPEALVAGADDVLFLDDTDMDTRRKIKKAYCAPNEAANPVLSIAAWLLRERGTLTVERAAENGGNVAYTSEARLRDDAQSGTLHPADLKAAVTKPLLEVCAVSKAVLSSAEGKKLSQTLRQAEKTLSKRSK
Nature of the experiment: Trypanosoma cruzi tyrosyl tRNA synthetase (TcYRS) _High Tyrosine SOP. Further: in the data most compounds retested in dose-response had high values. The format is functional. Conditions: 30 µM.

For experiment [8], the target named is T4, Tyrosyl-tRNA synthetase, putative (Trypanosoma cruzi (strain CL Brener)). Put plainly: Trypanosoma cruzi tyrosyl tRNA synthetase (TcYRS) SOP. The format is functional. The following applies: 30 µM.
In experiment [9] the target is Chromo domain-containing protein 1 (Saccharomyces cerevisiae (strain ATCC 204508 / S288c) (Baker's yeast)) (UniProt P32657). Put plainly: ScCHD-1 Enzyme Inhibition Assay. Further: in the data most compounds retested in dose-response had high values. It counts as functional. Conditions: 30 µM.
Sequence of Chromo domain-containing protein 1 (Saccharomyces cerevisiae (strain ATCC 204508 / S288c) (Baker's yeast)) (P32657 whole entry, the tested form may be a part): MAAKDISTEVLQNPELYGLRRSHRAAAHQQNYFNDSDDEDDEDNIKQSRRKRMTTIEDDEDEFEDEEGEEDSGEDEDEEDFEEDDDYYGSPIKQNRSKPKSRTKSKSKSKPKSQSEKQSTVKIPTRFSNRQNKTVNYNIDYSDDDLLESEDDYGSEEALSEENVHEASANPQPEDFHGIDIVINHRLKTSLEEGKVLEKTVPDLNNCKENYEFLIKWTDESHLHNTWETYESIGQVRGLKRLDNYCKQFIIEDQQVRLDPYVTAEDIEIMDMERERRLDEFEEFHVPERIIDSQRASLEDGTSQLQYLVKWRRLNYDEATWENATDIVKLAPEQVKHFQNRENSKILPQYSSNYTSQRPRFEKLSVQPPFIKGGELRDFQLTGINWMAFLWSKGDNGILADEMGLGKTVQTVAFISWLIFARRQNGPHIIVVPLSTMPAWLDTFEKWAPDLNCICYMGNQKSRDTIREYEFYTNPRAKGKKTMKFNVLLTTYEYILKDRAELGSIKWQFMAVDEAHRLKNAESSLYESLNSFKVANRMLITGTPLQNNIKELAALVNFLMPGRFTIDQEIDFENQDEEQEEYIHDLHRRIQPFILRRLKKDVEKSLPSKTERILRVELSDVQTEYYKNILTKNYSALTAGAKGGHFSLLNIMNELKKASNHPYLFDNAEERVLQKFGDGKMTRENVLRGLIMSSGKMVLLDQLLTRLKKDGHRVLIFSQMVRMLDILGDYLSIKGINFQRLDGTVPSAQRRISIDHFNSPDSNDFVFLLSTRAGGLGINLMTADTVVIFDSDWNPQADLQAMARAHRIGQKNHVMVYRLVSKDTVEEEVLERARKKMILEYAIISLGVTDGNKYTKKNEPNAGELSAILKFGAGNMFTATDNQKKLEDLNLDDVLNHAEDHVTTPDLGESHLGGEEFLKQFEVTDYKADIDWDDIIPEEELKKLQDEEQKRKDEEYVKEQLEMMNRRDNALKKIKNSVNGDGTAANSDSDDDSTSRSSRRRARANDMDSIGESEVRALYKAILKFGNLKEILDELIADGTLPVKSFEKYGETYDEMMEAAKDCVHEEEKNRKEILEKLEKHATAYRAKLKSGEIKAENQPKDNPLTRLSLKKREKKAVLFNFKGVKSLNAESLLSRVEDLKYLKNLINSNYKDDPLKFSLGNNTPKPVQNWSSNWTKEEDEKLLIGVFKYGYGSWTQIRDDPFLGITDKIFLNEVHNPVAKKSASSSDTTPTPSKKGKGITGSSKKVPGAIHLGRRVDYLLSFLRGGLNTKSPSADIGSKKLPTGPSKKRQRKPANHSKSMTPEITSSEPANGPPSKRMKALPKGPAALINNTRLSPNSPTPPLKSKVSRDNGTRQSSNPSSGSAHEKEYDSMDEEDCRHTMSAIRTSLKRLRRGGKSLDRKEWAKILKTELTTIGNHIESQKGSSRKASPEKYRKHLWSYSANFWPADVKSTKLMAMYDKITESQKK

For some of these results: Potency and affinity values are given separately.

Sequence of Sialic acid-binding Ig-like lectin 9 (Homo sapiens) (Q9Y336 whole entry): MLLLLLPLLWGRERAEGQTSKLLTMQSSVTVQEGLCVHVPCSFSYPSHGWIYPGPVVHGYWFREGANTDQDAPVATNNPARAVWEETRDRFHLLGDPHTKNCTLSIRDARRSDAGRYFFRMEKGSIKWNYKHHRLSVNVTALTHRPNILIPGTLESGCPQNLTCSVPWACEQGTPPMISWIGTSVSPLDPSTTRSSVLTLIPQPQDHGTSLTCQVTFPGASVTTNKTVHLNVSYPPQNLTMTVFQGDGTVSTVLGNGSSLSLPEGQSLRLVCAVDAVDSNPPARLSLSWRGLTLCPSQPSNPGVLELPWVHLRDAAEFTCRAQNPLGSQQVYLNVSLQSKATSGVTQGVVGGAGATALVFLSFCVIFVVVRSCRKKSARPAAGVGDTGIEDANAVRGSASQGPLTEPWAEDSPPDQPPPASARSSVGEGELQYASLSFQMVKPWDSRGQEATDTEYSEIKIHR
Sequence of Protein translocase subunit SecA (Escherichia coli (strain K12)) (P10408 whole entry): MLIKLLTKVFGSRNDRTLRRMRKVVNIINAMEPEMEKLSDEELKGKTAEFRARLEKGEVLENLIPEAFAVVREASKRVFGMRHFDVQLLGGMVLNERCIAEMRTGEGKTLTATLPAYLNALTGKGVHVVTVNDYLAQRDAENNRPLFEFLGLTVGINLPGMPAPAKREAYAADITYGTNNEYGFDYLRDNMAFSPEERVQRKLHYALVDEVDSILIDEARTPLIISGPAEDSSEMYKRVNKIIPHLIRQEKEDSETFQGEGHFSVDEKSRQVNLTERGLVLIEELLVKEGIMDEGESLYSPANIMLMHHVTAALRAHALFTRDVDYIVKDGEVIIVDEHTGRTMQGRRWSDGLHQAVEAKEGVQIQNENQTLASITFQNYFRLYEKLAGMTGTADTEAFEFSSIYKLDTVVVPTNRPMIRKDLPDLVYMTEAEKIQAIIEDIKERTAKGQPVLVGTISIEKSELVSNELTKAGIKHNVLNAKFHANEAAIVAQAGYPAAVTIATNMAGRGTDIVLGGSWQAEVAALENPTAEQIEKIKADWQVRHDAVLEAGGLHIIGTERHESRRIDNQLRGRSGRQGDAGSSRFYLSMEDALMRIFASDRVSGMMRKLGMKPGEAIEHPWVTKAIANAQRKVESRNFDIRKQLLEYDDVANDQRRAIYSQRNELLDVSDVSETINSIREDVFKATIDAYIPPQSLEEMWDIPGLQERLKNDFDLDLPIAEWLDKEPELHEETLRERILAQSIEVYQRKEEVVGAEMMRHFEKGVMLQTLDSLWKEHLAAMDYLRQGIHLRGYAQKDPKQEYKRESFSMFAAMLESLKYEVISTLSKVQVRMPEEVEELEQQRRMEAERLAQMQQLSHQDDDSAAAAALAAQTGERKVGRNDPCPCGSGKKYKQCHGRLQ

`Cc1csc(C2CCCN(C(=O)c3cnc[nH]3)C2)n1` (stereo not drawn): the Percent Effect in experiment [1] is -3.16%; in experiment [2], 10.8%; in [3], -8.22%; in [4] it was 15.3%; in the experiment with Trypanosoma cruzi it was 3.11%; in experiment [5], -4.41%. In addition, the Percent Effect in experiment [6] is 3.42%; in the experiment listed under Homo sapiens it was 32.5%; in [7], 5.42%; in [8] it was 18.5%; in experiment [9] it was -10.5%.

With `CN1CCC(c2cccc(Cc3ccc(F)cc3)n2)CC1`, the Percent Effect in experiment [1] was -4.16%; in [2], -1.35%; in experiment [3], 11.1%; in experiment [4], -2.02%; in the experiment on Trypanosoma cruzi, 0.395%; in [5], -6.26%. In addition, the Percent Effect in experiment [6] is 6.08%; in the experiment filed under Homo sapiens it was 2.47%; in [7], 2.15%; in [8], -1.3%; in experiment [9], -7.17%.

As to `COc1ccccc1[C@@H]1CN(Cc2cc(C(C)(C)C)[nH]n2)C[C@H]1C(=O)O`, the Percent Effect in experiment [1] is -3.72%; in [2] it was 18.1%; in [3], -4.78%; in experiment [4], 2.73%; in the experiment with Trypanosoma cruzi, 4.18%; in experiment [5], 5.3%. The Percent Effect in experiment [6] was 20.2%; in the experiment filed under Homo sapiens, 0.766%; in experiment [7] it was 5.26%; in [8], 10.3%; in experiment [9] it was -3.34%.

Turning to `Cc1nc(Nc2nccs2)cc(C2CCCN2C2CCOCC2)n1` (stereo not drawn), the Percent Effect in [1] is -6.58%; in experiment [2], 12.2%; in experiment [3], 4.38%; in [4], 1.96%; in the experiment with Trypanosoma cruzi, 4.35%; in experiment [5], -3.48%. For the same compound, the Percent Effect in experiment [6] was 8.89%; in the experiment listed under Homo sapiens, 6.9%; in experiment [7], 6.45%; in [8] it was 14.3%; in experiment [9], -16.1%.

Consider `Cc1ccc(CN2Cc3nnn(C)c3C(COCCN(C)C)C2)s1` (stereo not drawn), for which the Percent Effect in [1] is -6.87%; in [2] it was 2.7%; in experiment [3] it was -1.39%; in [4], -1.89%; with Trypanosoma cruzi, -5.57%; in [5], -3.72%. Besides, the Percent Effect in [6] was 4.89%; in the experiment filed under Homo sapiens, 15%; in experiment [7] it was 2.15%; in experiment [8], 8.64%; in [9], -3.26%.

As to `c1cnnc(N2CCCC2CNc2ncnc3ccccc23)c1` (stereo not drawn), the Percent Effect is -3.22% in [1]; -3.8% in [2]; 9.15% in experiment [3]; -3.44% in [4]; -4.41% in the experiment with Trypanosoma cruzi; 4.09% in experiment [5]. Further, the Percent Effect is 9.61% in experiment [6]; 36% in the experiment listed under Homo sapiens; 25% in experiment [7]; 27.9% in [8]; -16.5% in [9].

As to `CCS(=O)(=O)c1ccc(N2CCC(NC(C)=O)CC2)cc1`, the Percent Effect in experiment [1] was -5.48%; in [2], 2.67%; in experiment [3], 0.562%; in experiment [4], -0.234%; in the experiment with Trypanosoma cruzi, -3.21%; in experiment [5], -1.04%. Besides, the Percent Effect in [6] is 14.8%; in the experiment listed under Homo sapiens, 24.6%; in [7] it was 2.73%; in experiment [8], 8.64%; in experiment [9], -7.72%.

For the compound `CNc1cc(C2CCCN2Cc2ccccc2C(=O)O)ccn1` (stereo not drawn), the Percent Effect was -4.24% in experiment [1]; -6.76% in [2]; 3.65% in experiment [3]; -0.354% in experiment [4]; -1.19% with Trypanosoma cruzi; -0.696% in experiment [5]. Further, the Percent Effect is 7.33% in experiment [6]; 7.54% in the experiment filed under Homo sapiens; 8.6% in experiment [7]; 11.7% in experiment [8]; -11.7% in experiment [9].
